In PubChem BioAssay (NCI):
This is part of a sample that, as a whole, favours compounds with a hit. Of some 83,000 tested, about 20% had one in any assay.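 Treatment: one concentration, 48 hours, 96-well format. Scoring: percent growth, with anything below 10 considered active.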 Values without a mark were called inactive. Calls of active or inactive are those of the source.

How the values were obtained:
Test in all cases: NCI-60 one-dose screen, 48 h (100 = growth as untreated, 0 = no growth, -100 = all killed)
Settings in all cases: 10 µM unless noted
[1] = tested on: HCT-15 colon
[2] = tested on: HT29 colon
[3] = tested on: SNB-75 CNS
[4] = tested on: SNB-19 CNS
[5] = tested on: U251 CNS
[6] = tested on: PC-3 prostate
[7] = tested on: SK-MEL-5 melanoma
[8] = tested on: UACC-62 melanoma
[9] = tested on: SK-MEL-28 melanoma
[10] = tested on: SK-MEL-2 melanoma
[11] = tested on: EKVX NSCLC
[12] = tested on: SN12C renal
[13] = tested on: UO-31 renal
[14] = tested on: TK-10 renal
[15] = tested on: ACHN renal
[16] = tested on: CAKI-1 renal
[17] = tested on: A498 renal
[18] = tested on: CCRF-CEM leukemia
[19] = tested on: MOLT-4 leukemia

Row | Compound | growth [1] | growth [2] | growth [3] | growth [4] | growth [5] | growth [6] | growth [7] | growth [8] | growth [9] | growth [10] | growth [11] | growth [12] | growth [13] | growth [14] | growth [15] | growth [16] | growth [17] | growth [18] | growth [19]
1 | O=C(/C=C/c1ccc(-c2ccccc2)cc1)c1nc2ccccc2n1Cc1ccc(F)cc1 | 22.8% | 9.19% (active) | 49.2% | 44.6% | 32.5% | 47.6% | 47.9% | 38.2% | 28.4% | 56.6% | 34.4% | 53.9% | 47.6% | 55.8% | 41.3% | 49.5% | 110% | 11.9% | -12.8% (active)
2 | O=C(Nc1cccc(-n2cnc3cc(-c4ccc(O)cc4)ccc32)c1)C1CC1 | 11.9% | 8.01% (active) | -5.51% (active) | 32.9% | 9.54% (active) | 47% | 7.19% (active) | 38.5% | 54.3% | 58.4% | 44.4% | 24.9% | 23.4% | 67.4% | 15.4% | 26.2% | 78.2% | 25.6% | 12.7%
3 | CSc1ccccc1NC(=O)c1ccc2nn(/C(C#N)=C/c3ccccn3)nc2c1 | -62.8% (active) | -91.9% (active) | 48.1% | 12.3% | -81.6% (active) | -57.7% (active) | -88.8% (active) | -89.6% (active) | -91.4% (active) | -67% (active) | -98.5% (active) | -59.2% (active) | -100% (active) | -98.4% (active) | -99% (active) | -87.3% (active) | 93.7% | -34.7% (active) | -22.3% (active)
4 | CC(C)c1ccc2c(N)c(C(=O)Nc3cccc(C(F)(F)F)c3)sc2n1 | -0.908% (active) | 29.2% | 129% | 87.3% | 71.1% | 73.7% | 72.3% | 92.5% | 80.2% | 89.5% | 47.4% | 76.2% | 77.9% | 97.3% | 76% | 74% | 143% | 38.9% | 56.4%
5 | Cc1c(C(=O)NNC(=O)Nc2ccc(Cl)cc2)nnn1-c1ccc(Br)cc1 | 97% | 97.2% | 90.2% | 91.4% | 104% | 103% | 99.4% | 88.7% | 96.5% | 109% | 88% | 103% | 75.7% | 96.1% | 99.7% | 83.9% | 99.8% | 89% | 83.5%
6 | S=C(NCCc1ccccc1)Nc1ccc(OCc2nc3ccccc3[nH]2)cc1 | 98% | 108% | 103% | 102% | 99.7% | 105% | 102% | 93.1% | 110% | 121% | 101% | 96.8% | 84.3% | 112% | 104% | 87.3% | 111% | 96.7% | 100%
7 | CC(=O)Oc1ccccc1C(=O)[Se]C(=NC1CCCCC1)NC1CCCCC1 | -73.5% (active) | -60.8% (active) | -63.3% (active) | -94.9% (active) | -87% (active) | -31% (active) | -89.3% (active) | -90.7% (active) | -89.1% (active) | -74.5% (active) | -97.6% (active) | -99.3% (active) | -100% (active) | -98.8% (active) | -73.8% (active) | -97.7% (active) | -5.3% (active) | 4.94% (active) | -22.2% (active)
8 | CCCCNC(=S)Nc1ccc(OCc2nc3ccccc3[nH]2)cc1 | 47.9% | 50.3% | 56% | 70% | 57.4% | 58.2% | 78% | 38.2% | 88.2% | 69.1% | 62.3% | 64.5% | 41.1% | 98.8% | 45.5% | 40% | 96.5% | 34.2% | 35.2%
9 | N#Cc1c(-c2cccc(Cl)c2Cl)cc(-c2ccc3ccccc3c2)[nH]c1=O | 69.6% | 121% | -12.7% (active) | 39.2% | 6.58% (active) | 44.4% | 85.7% | 76.2% | 92.8% | 126% | 49% | 19.1% | 24.6% | 48.9% | 40.8% | 47.2% | 87.5% | 38.3% | 71.5%
10 | Clc1cccc(Cl)c1/C=C/c1cc(/C=C/c2ccc(Br)cc2)c2ccccc2n1 | 101% | 105% | 95.9% | 92.5% | 101% | 96.2% | 104% | 83.5% | 104% | 123% | 89.8% | 93.2% | 70.2% | 126% | 100% | 73.4% | 142% | 85% | 84.8%
11 | CC1CCCCN1CCCNC(=O)N/C(N)=N/c1nc2ccccc2s1 (configuration not stated) | -13.6% (active) | 3.14% (active) | 4.11% (active) | 61.5% | 40.8% | 31.6% | -96.7% (active) | -84.2% (active) | -97% (active) | 41.3% | 46.1% | 40.9% | 24.4% | 70.1% | 42.5% | 24.6% | 104% | 26.8% | 16.4%
12 | Cc1cc2c(cc1Cl)C(=O)/C(=C/c1ccc(F)cc1)O2 | 97.8% | 102% | 95% | 90.3% | 89.9% | 91.1% | 93% | 76.6% | 111% | 122% | 90.8% | 82.1% | -80.7% (active) | 125% | 96.9% | 75.3% | 149% | 94.5% | 84.3%
13 | COc1cc2c(c(OC)c1OC)C(=O)CC(c1cccc(NC(=O)c3cc([N+](=O)[O-])ccc3Cl)c1)O2 (configuration not stated) | -0.987% (active) | 23.2% | 12.9% | 52.6% | 30.7% | 42.7% | 23.3% | 45.2% | 34.1% | 15% | 52.3% | 24% | 29.9% | 65.8% | 6.5% (active) | 20.8% | 131% | 22.8% | 14.4%
